From PubChem BioAssay
ugtP null kill: growth inhibition of ugtP-null S. aureus, primary screen, RN4220 ugtP deletion, OD600. 0.54% of 330,000 active. growth inhibition, % (test concentration not listed). 16 h; in the data active means growth inhibition above about 68%
Sa RN4220 lethal: growth inhibition of S. aureus RN4220, primary screen, OD600 | 16 h | inhibition, % (no concentration beside the values) | 0.33% of 330,000 active | AID 1259311, 2017; in the data active means inhibition above about 85%
Mtb hypoxia inh: PubChem AID 1159583; M. tuberculosis hypoxia-regulated fluorescent reporter, fluorescence; fluorescence inhibition, % (no concentration beside the values); 0.1% of 300,000 active; in the data active means fluorescence inhibition mostly above about 23%, no sharp cut-off; inactive means mostly below about 17%
Large screens that a line does not name were inactive. Shown are actives, neighbours in structure and some others; about 0.68% of the full set was active somewhere.

CCCCOC(=O)c1ccc(NC(=S)N2CCN(c3ncc4c(=O)c(C(=O)O)cn(CC)c4n3)CC2)cc1	ugtP null kill 100, Sa RN4220 lethal 101
Cn1nc(C(=O)OCC(=O)NCc2ccc(Cl)cc2)c2ccccc2c1=O	Mtb hypoxia inh 31.2
C=CCOc1ccc(C(=O)/C=C2/C(=O)Nc3ccccc32)cc1	none
O=C(O)C1=CC(c2ccc(C(F)(F)F)cc2)CC(OCc2ccc(CO)cc2)O1 (stereo not given)	none
N#C/C(=C\c1ccc([N+](=O)[O-])o1)c1nc2ccccc2[nH]1	ugtP null kill 100.1, Sa RN4220 lethal 99.9 (not shown: Mtb hypoxia inh)
Cc1c(CCOC(=O)c2ccc(Cl)cc2Cl)sc[n+]1CC(=O)c1ccc(Br)cc1	none
CC1Cc2ccccc2N1S(=O)(=O)c1cccc(C(=O)NCc2ccncc2)c1 (stereo not given)	none
COc1ccc(C(=O)/C=C2/C(=O)Nc3ccccc32)c(OC)c1	none
Cc1c(Cc2c(Cl)cccc2Cl)c(=O)ccn1C(C)c1ccccc1 (stereo not given)	ugtP null kill 99, Sa RN4220 lethal 98
CC(C)C(CN1CCCC1CN1C(N)=NCC1Cc1ccccc1)N1CC(Cc2ccccc2)N(CCc2ccc(Cl)c(Cl)c2)C1=N (stereo not given)	ugtP null kill 100.4, Sa RN4220 lethal 100.8 (not shown: Mtb hypoxia inh)
CN1CCN(C(c2ccccn2)c2cc(Cl)c3cccnc3c2O)CC1 (stereo not given)	none
CCOC(=O)C1=C(COC(=O)c2ccc(OC)c(S(=O)(=O)N3CCOCC3)c2)NC(=O)NC1C (stereo not given)	Mtb hypoxia inh 18.0
COc1ccc(C2C=CCN(S(=O)(=O)c3ccc(C)cc3)C(C)C(=O)N2Cc2ccc(F)cc2)cc1 (stereo not given)	none
COc1cc(C=NNC(N)=S)ccc1OCC(=O)Nc1ccc(C)c(C)c1	none (not shown: Mtb hypoxia inh)
Oc1c(C(c2ccccn2)N2CCC(Cc3ccccc3)CC2)cc(Cl)c2cccnc12 (stereo not given)	ugtP null kill 88, Sa RN4220 lethal 93
COc1ccc(C#Cc2c(-c3ccccc3)n(C)c3ccccc23)cc1	none
CCn1c(SCc2c(Cl)cccc2Cl)nnc1-c1nn(-c2ccccc2)ccc1=O	none (no result: Mtb hypoxia inh)
C=C1CCN(C(C(=O)NCc2ccccc2)C(C)C)S(=O)(=O)c2ccccc21 (stereo not given)	none
CCCCN1C(=N)N(C(C)CN2CCCC2CN2C(N)=NCC2CC(C)C)CC1C(C)CC (stereo not given)	none
O=C(NN=Cc1ccc(F)cc1)c1ccc(OCc2ccccc2)cc1	none
c1ccc(-c2ccc(CN3CC4C(c5ccccc5)C5(c6cccnc6)CC4(C5)C3c3ccccc3)cc2)cc1 (stereo not given)	none
CC1(C)S[C@@H]2[C@H](NC(=O)COc3ccccc3)C(=O)N2C1C(=O)OCC1CCCCC1 (stereo not given in full)	ugtP null kill 100, Sa RN4220 lethal 99
C[C@@]12C(=O)N(Cc3ccccc3)CC(=O)N1C1c3ccccc3OCC1C2c1ccccc1 (stereo not given in full)	none
O=C(NCCc1ccccc1)c1ccc(CS(=O)Cc2cccc(Cl)c2)o1 (stereo not given)	ugtP null kill 87.3
COc1ccc(C2CC(=O)C=C(c3cc(F)ccc3OC)C2)cc1 (stereo not given)	none
CC(=O)OCC1=C(C(=O)O)N2C(=O)C(NC(=O)C(C)Cn3cc(Cl)cn3)C2SC1 (stereo not given)	ugtP null kill 100.5, Sa RN4220 lethal 99.6
Cn1c(=O)c(C(=O)NNC(=O)c2ccc(Br)cc2)c(O)c2ccccc21	ugtP null kill 99.7, Sa RN4220 lethal 97.9
Cc1ccc(SCC(O)=C(C#N)c2nc3ccccc3n2C)cc1	none
CC(C)C[C@H]1CN=C(Nc2ccccc2)N1CCc1cccc(F)c1	none
CCOc1ccc(C2=CC(=O)CC(c3ccc(OC)cc3)C2)cc1 (stereo not given)	none
COC(=O)N1C(C)C=C[C@]1(Cc1ccccc1)C(=O)OC (stereo not given in full)	none
Cc1ccc(C=NNC(=O)CSc2nc3ccccc3c(=O)n2-c2ccccc2C)s1	none
O=C(NN=Cc1ccncc1)c1cc2ccccc2cc1O	none
COc1ccc(/C=C/C(=O)c2ccccc2)cc1COc1ccc(F)cc1	none
O=C1C2C(c3cccc(C=Cc4ccccc4)c3)CC=CC2C(c2ccc3ccccc3c2)N1Cc1ccccc1 (stereo not given)	none
COC(=O)C1=C(c2ccc(-c3ccccc3)c(F)c2)CC2CCC1N2C(=O)N1CCC(O)CC1 (stereo not given)	none
c1ccc(-c2cc(-c3ccccc3)[n+](-c3ccccc3)c(-c3ccccc3)c2)cc1	none (not shown: Mtb hypoxia inh)
CC(=O)c1ccc(C)cc1OC(=O)c1cccc(F)c1	none
Cc1ccc(-c2cc(-c3ccc(C)cc3)[n+](-c3ccccc3)c(-c3ccc(C)cc3)c2)cc1	ugtP null kill 100.3, Sa RN4220 lethal 100.9 (not shown: Mtb hypoxia inh)
O=C(CSc1nc2ccccc2n1Cc1ccccc1)NN=Cc1ccco1	none
COc1ccc(-c2cc(=O)oc3c(C)c(O)ccc23)cc1	none
COC(C(=O)NN=C(C)CC(=O)Nc1ccc(N(C)C)cc1)c1ccccc1 (stereo not given)	none
Cn1c(SCc2ccc(Cl)cc2Cl)nc(C(F)(F)F)cc1=O	none
O=C(Oc1ccc(Cl)c2cccnc12)c1cccc([N+](=O)[O-])c1	none
CCOc1ccc(CCNC(=O)c2ccc(CS(=O)Cc3ccc(Cl)cc3)o2)cc1 (stereo not given)	ugtP null kill 95.1
CCCCCCCCCCCCCCCC[N+](C)(C)C	ugtP null kill 100.2, Sa RN4220 lethal 100.4
O=C1C=C(c2ccc(F)cc2OCc2ccccc2)CC(c2ccc(Cl)cc2)C1 (stereo not given)	none
CSCCC(NC(=O)c1ccccc1Br)C(=O)NNC(=O)c1ccncc1 (stereo not given)	Mtb hypoxia inh 27
CC1CN(C)C(C)CC1OC(=O)C(c1ccccc1)c1ccccc1 (stereo not given)	ugtP null kill 85.8
Clc1cccc(C=NNc2nnc(Cl)c3ccccc23)c1	none
COP(=O)(C=Cc1ccccc1)C(O)c1ccc(F)cc1 (stereo not given)	none
NC(=O)CCC1NC(=O)C(CO)NC(=O)c2cc([N+](=O)[O-])cc(I)c2NCCCCC(C(N)=O)NC(=O)C(Cc2ccc(O)cc2)NC1=O (stereo not given)	none
O=C(C=Cc1ccc2c(c1)S(=O)(=O)N(Cc1ccccc1)C2CC(=O)N1CCOCC1)N1CCOCC1 (stereo not given)	none
Cc1ccc(C(=O)CC(=O)c2ccccc2C)c(O)c1	ugtP null kill 87.1
C#CCOCCOCCOCCNc1nc(N2CCN(C(=O)C(CCC(=O)O)n3cc(C(N)Cc4ccc(O)cc4)nn3)CC2)nc(N2CCN(C(=O)C(C(C)CC)n3cc(C(N)CC(C)C)nn3)CC2)n1 (stereo not given)	none
N#CC(=Cc1ccc(Cl)cc1)c1nc2ccccc2o1	none
COc1ccc(/C=C/C(=O)c2ccc(O)cc2)cc1COc1ccc(F)cc1	ugtP null kill 87
O=C(CN1CCN(S(=O)(=O)c2ccc(Br)cc2)CC1)NN=Cc1ccncc1	none
O=C1OCCN1N=Cc1ccc([N+](=O)[O-])o1	ugtP null kill 100, Sa RN4220 lethal 100
Cc1cc(C)c2sc(N(CCCN(C)C)C(=O)c3ccc(S(=O)(=O)N(C)C4CCCCC4)cc3)nc2c1	Mtb hypoxia inh 37.5
O=C(NCc1cccc(Cl)c1)c1cccc(S(=O)(=O)N2CCCCC2)c1	Mtb hypoxia inh 29.2
O=C(O)c1cn(C2CC2)c2cc(N3CCN(S(=O)(=O)c4ccc5c(c4)OCCO5)CC3)c(F)cc2c1=O	ugtP null kill 100, Sa RN4220 lethal 99 (not shown: Mtb hypoxia inh)
CCCCOc1ccc(C(=O)OC2CC(C)N(C)CC2C)cc1 (stereo not given)	ugtP null kill 97.7
O=C(NCc1cccc(Cl)c1)c1cccc(S(=O)(=O)N2CCCC2)c1	none
CCOc1ccc(C(=O)NC2C(=O)N3C(C(=O)O)=C(COC(C)=O)CSC23)cc1OCC (stereo not given)	none
